Shown are actives, neighbours in structure and some others; about 2.1% of the full set was active somewhere.
TDP43 rescue = inhibitors of TDP-43 toxicity in yeast | TDP-43 expressing yeast growth rescue, BacTiter-Glo, 24 h | 1.8% of 410,000 active | Potency, µM (doses to about 46.1 µM), inactives show at the highest dose growth rescue (activation), actives largely listed as activators | AID 652104; further: % of control where 0% means no effect; nearly all actives have a fitted effect of over 50% in size
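Growth rescue of TDP-43-toxic yeast measured as ATP luminescence (BacTiter-Glo). Cells grown to mid-log in raffinose, induced in galactose at OD600=0.02, exposed to compound 24 hr at 30 deg C.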
FUS suppressor = rescues growth of FUS-expressing yeast; S. cerevisiae FUS-expressing, growth rescue, OD600, 24 h; Potency, µM (highest dose often 76.6 µM), usual class: activators; 0.24% of 390,000 active; AID 1347120;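 further: plate controls were DMSO vehicle for no effect and reference control for full effect; nearly all actives have a fitted effect of over 55% in size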
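Cultures pregrown in 2.5% raffinose medium are shifted to minimal medium containing 2% galactose to express toxic FUS. Compounds are tested at several concentrations. After 24hr at 30C, growth is quantified at 600 nm absorbance.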
Abeta yeast res = restores growth of yeast expressing A-beta42 peptide; yeast expressing A-beta42, growth rescue, OD600, 48 h; response scale: 0% DMSO, 100% iron-clioquinol control; Potency, µM (top dose mostly 46.1 µM), hits mostly activators; 0.063% of 410,000 active; AID 1347071; further: nearly all actives have a fitted effect of over 55% in size
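Yeast A-beta toxicity model in growth medium with pinned compounds, 48 h at 30 C; growth read as absorbance at 600 nm. Normalized to FeCl3/clioquinol equimolar mix (positive) and DMSO (negative).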
aSyn rescue = rescues yeast growth from alpha-synuclein toxicity; Yeast expressing alpha-synuclein, growth rescue, BacTiter-Glo, 24 h; Potency, µM (highest dose often 46.1 µM), for the others: at the highest dose growth rescue (activation), most hits filed as activators; 0.14% of 370,000 active; AID 652106; further: % of control where 0% means no effect; nearly all actives have a fitted effect of over 65% in size
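Readout is rescue of growth in alpha-synuclein-expressing yeast, so inhibitors of toxicity appear as activators. Growth after 24 hr at 30 deg C in galactose medium is quantified by luminescence.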
Numbers without * were called inactive; ! = not confirmed by another sample; [ ] = remark or other dose. The call rests on the fitted dose curve; in most records, active means well fitted curve in the direction sought with a large enough effect; inconclusive means small, poorly fitted or top-dose-only effect, or another doubt; inactive means no such curve, though single readings can be large; an effect the other way counts as inactive or inconclusive. Potency means the concentration at half of the fitted maximal effect.

How did Cc1cc(SCC(=O)NC(=O)NCc2ccco2)nc2ccccc12 do in these assays?
TDP43 rescue: inconclusive; FUS suppressor: inconclusive; Abeta yeast res: inactive; aSyn rescue: -1%

How did FC(F)(F)Oc1cccc(Cn2ccc3ccc(-c4ccc5ccn(Cc6cccc(OC(F)(F)F)c6)c5c4)cc32)c1 do in these assays?
FUS suppressor: inactive

What do the screens show for `Oc1cc2cc(-c3csc(-c4ccc(F)cc4)n3)ccc2[nH]1`?
aSyn rescue: -15%

How did Cc1ccc(-c2ccc(=O)n(CC(=O)Nc3cccc(C#N)c3)n2)cc1 do in these assays?
TDP43 rescue: 2%; FUS suppressor: inactive; Abeta yeast res: inactive

What do the screens show for `Cc1ccc(OCC(=O)N(Cc2ccc(Cl)cc2)Cc2ccco2)cc1C`?
TDP43 rescue: 10%; FUS suppressor: inactive; Abeta yeast res: inactive

Results for CCn1c(SCC(=O)Nc2ccc3c(c2)c2ccccc2n3CC)nnc1-c1ccco1 ?
TDP43 rescue: 20%; FUS suppressor: 25µM*; Abeta yeast res: inactive; aSyn rescue: -11%

How did O=C(O)C1=CC(c2ccc(Br)cc2)n2ncnc2N1 (stereo not drawn) do in these assays?
TDP43 rescue: 9%; FUS suppressor: inactive; Abeta yeast res: inactive

What do the screens show for `c1ccc2cc(Sc3ncnc4c3oc3ccccc34)ccc2c1`?
TDP43 rescue: 3%; FUS suppressor: inactive; Abeta yeast res: inactive; aSyn rescue: -2%

How did Fc1ccccc1Cn1c(-c2ccccc2)nc2ccccc21 do in these assays?
TDP43 rescue: 22µM*; FUS suppressor: inactive; Abeta yeast res: inactive

How did CCOc1ccc(-c2nc(N)ncc2-c2ccc(OC)cc2)c(O)c1 do in these assays?
TDP43 rescue: 10%; Abeta yeast res: inactive; aSyn rescue: 17%

Results for Cc1ccc(S(=O)(=O)c2c(N)n(/N=C/c3ccco3)c3nc4ccccc4nc23)cc1 ?
TDP43 rescue: 14µM*; FUS suppressor: inactive; Abeta yeast res: inactive; aSyn rescue: 1%

Results for CCOCCCn1c(SCC(=O)NCc2ccco2)nc2c(sc3ccccc32)c1=O ?
TDP43 rescue: 18%; FUS suppressor: inactive; Abeta yeast res: inactive

What do the screens show for `Cc1cc(C)n(-c2cc(C(C)(C)C)nc3c(-c4ccccc4)cnn23)n1`?
TDP43 rescue: 14µM*; FUS suppressor: inactive; Abeta yeast res: inactive; aSyn rescue: -6%

What do the screens show for `CN1C(=O)C2(Nc3ccccc3-c3nc4ccccc4n32)c2ccccc21` (stereo not drawn)?
TDP43 rescue: -12%; FUS suppressor: 50µM*; Abeta yeast res: inactive; aSyn rescue: -8%

How did COc1ccc(CNS(=O)(=O)c2cc(C(=O)Nc3cc(Cl)cc(Cl)c3)ccc2F)cc1 do in these assays?
TDP43 rescue: 14µM*; FUS suppressor: inactive; Abeta yeast res: inactive

What do the screens show for `O=C(CCC(=O)OCc1ccc(Br)cc1)Nc1ccccc1`?
TDP43 rescue: 7.1µM*; FUS suppressor: inactive; Abeta yeast res: inactive; aSyn rescue: 4%

Results for CC(SC#N)C(=O)C12CC3CC(CC(C3)C1)C2 (stereo not drawn) ?
TDP43 rescue: 11µM*; FUS suppressor: inactive; Abeta yeast res: inactive; aSyn rescue: 6%

How did COC(=O)[C@]12C[C@H](CC(=O)NCC34CC5CC(CC(C5)C3)C4)C(=O)N(Cc3cccc4ccccc34)C1=C[C@H](C(C)(C)C)O[C@@H]2C do in these assays?
FUS suppressor: inactive

How did C=CCNC(=O)c1cnn2c1NC(=C)C=C2C do in these assays?
aSyn rescue: 2%

What do the screens show for `c1ccc(-c2ccnc3nc(N4CCN(c5ccccc5)CC4)nn23)cc1`?
TDP43 rescue: 13µM*; FUS suppressor: inactive; Abeta yeast res: inactive; aSyn rescue: 8%

Results for O=C(COC(=O)C12CC3CC(CC(C3)C1)C2)Nc1ccc(OC(F)F)cc1 ?
TDP43 rescue: 18µM*; FUS suppressor: inactive; Abeta yeast res: inconclusive

How did Cc1cc2ncn(/N=C/c3ccc([N+](=O)[O-])s3)c2cc1C do in these assays?
TDP43 rescue: 13µM*; Abeta yeast res: inactive; aSyn rescue: 10%

How did O=C(O)c1ccc(OS(=O)(=O)c2cccc(C(F)(F)F)c2)cc1 do in these assays?
TDP43 rescue: inconclusive; FUS suppressor: inactive; Abeta yeast res: inactive; aSyn rescue: 16%

Results for CCOc1ccccc1C(=O)Nc1cc2c(cc1N1CCCCC1)n(C)c(=O)n2C ?
TDP43 rescue: 32µM*; FUS suppressor: inactive; Abeta yeast res: inactive

What do the screens show for `Cc1ccc(/C=N/n2cc(-c3ccccc3)[nH]c2=S)s1`?
TDP43 rescue: 25%; FUS suppressor: inactive; Abeta yeast res: 4.5µM*; aSyn rescue: -2%

Results for Cc1ccc(Cl)cc1NC(=O)Cn1c(=O)n(C(C)C)c(=O)c2oc3ccccc3c21 ?
TDP43 rescue: 20%; FUS suppressor: inactive; Abeta yeast res: inactive

Results for Cc1ccc(CNC(=O)Cn2c(=O)cc(-c3ccccc3)c3c(C)nn(C)c32)cc1 ?
TDP43 rescue: 22µM*; FUS suppressor: inactive; Abeta yeast res: inactive

What do the screens show for `O=C(Nc1ccccc1F)c1ccc(CSc2ccccc2)o1`?
TDP43 rescue: 13µM*; FUS suppressor: inactive; Abeta yeast res: inactive; aSyn rescue: -13%

How did C=CCn1c(-c2csc3ccccc23)n[nH]c1=S do in these assays?
TDP43 rescue: 19%; FUS suppressor: inactive; Abeta yeast res: inactive; aSyn rescue: 0%

How did O=C(Nc1nc2cc3c(cc2s1)OCO3)C1CCCCC1 do in these assays?
TDP43 rescue: 8%; FUS suppressor: inactive; Abeta yeast res: inactive; aSyn rescue: -4%

How did N#Cc1cccc2c1-c1ccccc1/C2=N/NC(N)=O do in these assays?
TDP43 rescue: 16%; FUS suppressor: inactive; Abeta yeast res: inactive; aSyn rescue: 1%

How did CCOc1ccccc1NC(=O)CN1C(=O)C2(SCC(=O)N2c2ccc(C)cc2)c2ccccc21 (stereo not drawn) do in these assays?
TDP43 rescue: 18%; FUS suppressor: inactive; Abeta yeast res: inactive; aSyn rescue: -9%

How did CCOc1ccc(NC(=O)c2cc(S(=O)(=O)NC3CCCCCC3)ccc2F)cc1 do in these assays?
TDP43 rescue: 13µM*; FUS suppressor: inactive; Abeta yeast res: inactive

What do the screens show for `CC(=O)n1c(=O)c2ccccc2c(=O)n1-c1ccccc1`?
TDP43 rescue: 3.2µM*; FUS suppressor: inactive; Abeta yeast res: inactive; aSyn rescue: -17%

How did O=S(=O)(c1nccs1)N1CCN(c2nc(-c3cccs3)nc3ccccc23)CC1 do in these assays?
aSyn rescue: 19%

What do the screens show for `N#Cc1c(NCc2ccccc2)ccnc1Cl`?
TDP43 rescue: 14µM*; FUS suppressor: inactive; Abeta yeast res: inactive; aSyn rescue: 15%

Bioassay records deposited in PubChem by National Center for Advancing Translational Sciences (NCATS).
